# DT40 TDP1 no CPT: qHTS for Inhibitors of human tyrosyl-DNA phosphodiesterase 1 (TDP1): qHTS in cells in absence of CPT; DT40 Tdp1-/- hTDP1 cells, no CPT, ATP luminescence, 48 h; Potency, µM (doses to about 46.2 µM), without a hit: top-dose activity change, negative = growth inhibition, hits mostly inhibitors; hit rate 15% among 420,000; further: nearly all actives have a fitted effect of over 55% in size
#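 Growth of hTDP1-complemented DT40 Tdp1-knockout cells is measured by ATP luminescence after at least 48 hr compound exposure at 37 °C, with DMSO substituting for the 20 nM CPT used in the parallel screen.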
# TDP1 block: inhibitors of human tyrosyl-DNA phosphodiesterase TDP1. Q9NUW8. recombinant TDP1, AlphaScreen DNA substrate cleavage. Potency, µM (titrated, usually from 130 µM), without a hit: at the top dose activity change, negative = inhibition, usual class: inhibitors. hit rate 0.28% among 350,000; further: nearly all actives have a fitted effect of over 40% in size
#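 Steps: enzyme plus compound, 15 min RT; add biotin/phosphotyrosine-FITC oligonucleotide (15 nM final), react 5 min; add donor/acceptor beads (10 ug/ml final), 10 min; read AlphaScreen. Tdp1 at 1 nM final.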
# DT40 TDP1 CPT: growth inhibition of DT40 Tdp1-/-;hTDP1 cells with camptothecin (screen for TDP1 inhibitors); AID 686979; chicken DT40 Tdp1-/-;hTDP1 cells + 20 nM CPT, ATP luminescence, 48 h; hit rate 12% among 420,000; Potency, µM (top dose mostly 46.2 µM), inactives show at the highest dose activity change, negative = growth inhibition, actives largely listed as inhibitors; further: nearly all actives have a fitted effect of over 55% in size
#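 Chicken DT40 Tdp1-/- cells complemented with human TDP1, 400 cells/well, exposed to compounds plus 20 nM camptothecin for at least 48 h at 37 C; viability read as ATP content by CellTiter-Glo luminescence.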
# RORgamma inh: blocks mouse ROR gamma transcriptional activity; P51450; Drosophila S2 Gal4-RORgamma UAS-luciferase reporter, 20 h; Potency, µM (doses to about 53.6 µM), for inactives: top-dose activity change, negative = inhibition, actives largely listed as inhibitors; hit rate 5.4% among 310,000; AID 2551; further: nearly all actives have a fitted effect of over 60% in size
# Target sequence (P51450 whole entry, looked up, the tested form may be a part): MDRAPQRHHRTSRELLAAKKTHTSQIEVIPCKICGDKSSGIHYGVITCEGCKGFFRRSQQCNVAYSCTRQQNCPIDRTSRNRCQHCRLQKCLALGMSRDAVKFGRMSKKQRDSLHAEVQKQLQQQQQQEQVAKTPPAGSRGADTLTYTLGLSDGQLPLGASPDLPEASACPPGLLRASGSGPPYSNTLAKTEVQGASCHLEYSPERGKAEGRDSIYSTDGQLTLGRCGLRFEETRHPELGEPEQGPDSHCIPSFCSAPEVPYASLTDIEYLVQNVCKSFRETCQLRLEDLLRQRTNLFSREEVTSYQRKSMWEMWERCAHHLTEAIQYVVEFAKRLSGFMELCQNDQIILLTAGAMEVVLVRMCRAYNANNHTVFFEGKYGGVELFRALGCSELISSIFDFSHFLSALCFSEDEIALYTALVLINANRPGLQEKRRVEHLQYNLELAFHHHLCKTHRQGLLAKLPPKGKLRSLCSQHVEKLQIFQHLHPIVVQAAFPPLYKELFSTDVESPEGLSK
#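 Drosophila Schneider cells stably carrying a metallothionein-driven Gal4 DBD–ROR gamma fusion and a UAS-Photinus luciferase reporter were exposed to compound for 1 hr, then induced with copper sulfate (700 uM final) for 20 hr at ambient temperature before luminescence reading.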
# Gal4-VP16 FLuc: counter-screen for ROR gamma inhibitors: Gal4-VP16 reporter. Drosophila S2 Gal4-VP16 UAS-luciferase, luminescence, 20 h. Potency, µM (highest dose often 53.6 µM), for the others: top-dose activity, negative = inhibition, hits mostly inhibitors. hit rate 3.5% among 310,000;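 further: Gal4-VP16 expression switched on by copper sulfate through the metallothionein promoter; nearly all actives have a fitted effect of over 50% in size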
# * marks the source's active call; other numbers are inactive results; ? = inconclusive; / = not tested or not shown; [ ] = remark or other dose. Shown are actives, neighbours in structure and some others; about 19% of the full set was active somewhere. The call rests on the fitted dose curve; in most records, active means well fitted curve in the direction sought with a large enough effect; inconclusive means small, poorly fitted or top-dose-only effect, or another doubt; inactive means no such curve, though single readings can be large; an effect the other way counts as inactive or inconclusive. On the % scale 0 is the no-effect control and ±100 the full control effect; potency means the concentration at half of the fitted maximal effect.
SMILES,DT40 TDP1 no CPT,TDP1 block,DT40 TDP1 CPT,RORgamma inh,Gal4-VP16 FLuc
COC(=O)c1ccccc1NC(=O)Cn1cnc2c(cnn2-c2ccc(C)c(C)c2)c1=O,-21.1%,/,-16.7%,/,/
O=C(Nc1nnc(-c2ccc(Cl)s2)o1)C1CCCCC1,?,/,14.6µM*,/,/
CCc1ccccc1NCC(=O)Nc1ccccc1C(=O)OC,?,5.5%,?,?,4.7%
Cc1cc(C)c2nc(N(Cc3cccnc3)C(=O)CCS(=O)(=O)c3ccccc3)sc2c1,4.61µM*,5.2%,4.61µM*,/,/
COc1ccc(NC(=O)CN(C)S(=O)(=O)c2ccc3[nH]c4c(c3c2)CCCC4)cc1OC,16.4µM*,1.9%,?,/,/
CCOc1ccc(C(=O)Nc2ccc(S(=O)(=O)N(Cc3ccccc3)c3ccccc3)cc2)cc1,5.17µM*,3.6%,5.8µM*,/,/
O=[N+]([O-])c1ccc(Cl)c(/C=N/NC(=S)Nc2ccccc2)c1,10µM*,7.9%,11.2µM*,0.355µM*,2.24µM*
c1ccc(-c2nc(NCCCn3ccnc3)c3ccccc3n2)cc1,-18.4%,9.2%,1.0%,-8.5%,1.1%
CCNC(=O)COC(=O)c1ccc(NS(=O)(=O)c2ccc3c(c2)OCCO3)cc1,-15.5%,5.3%,0.9%,19.3%,-10.0%[10 µM]
Cc1ccc(S(=O)(=O)N2CCN(c3c([N+](=O)[O-])cc(C(F)(F)F)cc3[N+](=O)[O-])CC2)cc1,?,4.3%,?,-1.6%,-3.8%
Cc1cc(C)cc(Nc2cc(-c3ccccc3)nc(C)n2)c1,8.2µM*,-4.7%,9.2µM*,/,/
CC(C)CC(=O)NC(=S)Nc1ccccc1C(F)(F)F,?,2.7%,?,5.62µM*,?
COc1ccc(NC(=O)CSc2nnc(-c3cccs3)n2C)cc1OC,5.7%,0.0%,-3.0%,8.7%,-0.9%
Cc1cc(=O)oc2cc(OCC(=O)NCCN3CCOCC3)ccc12,24.9%,1.6%,21.0%,3.0%,-4.3%
S=C(NCc1ccccc1)Nc1cccc2ccccc12,18.4µM*,6.8%,18.4µM*,3.16µM*,5.62µM*
Cc1[nH]c(C)c(S(=O)(=O)Nc2ccc(OC(F)(F)F)cc2)c1C(=O)N1CCCCC1,16.4µM*,3.9%,20.6µM*,3.4%,-1.0%
CC(C)(C)C(=O)NC(=S)Nc1sc2c(c1C#N)CCCCC2,23.1µM*,2.6%,?,7.08µM*,14.1µM*
CCc1cc(=O)oc2cc(C)c(CN3CCCCC3)c(O)c12,-24.4%,/,-18.0%,4.8%,3.7%
COc1cccc(-c2nc(NCc3cccnc3)c3ccccc3n2)c1,-20.4%,/,-5.0%,-22.5%,-9.0%
O=C(CCOc1ccccc1)N(Cc1cccnc1)c1nc2c(Cl)cccc2s1,2.06µM*,-7.8%,1.3µM*,/,/
CN(C)C(=O)/C(=C/c1ccc(-c2cccc([N+](=O)[O-])c2)o1)NC(=O)c1ccccc1,?,/,?,?,-3.4%
CC(C)N1C(=O)CC(Nc2cccc3cccc(N)c23)C1=O (stereo not given),20.6µM*,6.0%,23.1µM*,-0.2%,4.2%
COc1ccccc1C(CNC(=O)CNC(=O)c1cccc(Cl)c1)N1CCCC1 (stereo not given),-19.6%,/,-0.5%,/,/
COc1ccc(OC)c(NC(=O)C2(C)CCN2Cc2ccc(SC)cc2)c1 (stereo not given),-29.8%,/,6.9%,/,/
CCOC(=O)N1CCc2c(sc(NC(=O)Cc3ccccc3)c2C(=O)c2ccc(OC)cc2)C1,25.9µM*,8.2%,?,-3.2%,-5.8%
SMILES,DT40 TDP1 no CPT,TDP1 block,DT40 TDP1 CPT,RORgamma inh,Gal4-VP16 FLuc
CCCC(=O)Nc1cc(-c2nn(C)c(=O)c3ccccc23)ccc1N1CCOCC1,-3.7%,5.3%,-9.8%,-36.9%,-5.5%
O=C(Nc1ccc(NC(=O)c2ccc([N+](=O)[O-])o2)cc1Cl)c1ccco1,?,0.7%,?,-3.6%,1.8%
COc1ccc(N/C=C/C(=O)c2sc(-c3ccccc3)nc2C)cc1,20.6µM*,4.3%,16.4µM*,4.9%,-3.1%
COc1cc(CNC(=O)c2cc(-c3cc(F)ccc3OC(C)C)n[nH]2)cc(OC)c1,?,/,16.4µM*,/,/
Cc1cc(NCc2ccccc2)n2ncnc2n1,11.6µM*,3.5%,?,?,-1.5%
CCc1c(C(=O)NCc2ccc3c(c2)OCO3)[nH]c(C)c1C(C)=O,-39.5%,6.2%,-31.9%,4.8%,3.7%
CCC/C=C1/CCCOC(C(=O)NCCN2CCOCC2)(C(F)(F)F)C1 (stereo not given),-2.0%,10.3%,-2.9%,14.1%,0.3%
Cc1cccc(C)c1NC(=O)C(c1cccc2ccccc12)n1c(=O)c(-c2cc3ccccc3[nH]2)nc2ccccc21 (stereo not given),9.2µM*,/,13µM*,/,/
Oc1cccc(C2c3[nH]c4ccccc4c3CCN2Cc2ccoc2)c1 (stereo not given),-24.6%,0.0%,-26.3%,7.2%,-15.6%
COc1cccc(C(=O)NCC(=O)NCc2cc(=O)n(C)c(=O)n2C)c1,-8.3%,-0.3%,-3.3%,1.7%,2.6%
CCOc1ccc(OCC)c(NC(=O)CSc2nc3c(c(=O)n(C)c(=O)n3C)n2CC)c1,23.1µM*,-4.1%,?,20.0%,-5.3%
CCc1cc(C(=O)N2CCOCC2)c(NC2=NS(=O)(=O)c3ccccc32)s1,-4.8%,0.0%,8.7%,-4.1%[10 µM],5.3%
CC(=O)C1=C(O)C(=O)N(CCc2c[nH]c3ccccc23)C1c1ccc(O)cc1 (stereo not given),-5.9%,1.0%,18.2%,0.5%,0.3%
CCOC(=O)C1=C(c2ccccc2)N=c2sc(=Cc3cc(OC)c(OC)c(OC)c3)c(=O)n2C1c1cccs1 (stereo not given),13µM*,/,8.2µM*,/,/
CC1CCCCC1NC(=O)NC(=O)COC(=O)c1cncc(Br)c1 (stereo not given),11.6%,-1.0%[56.1 µM],-9.4%,/,/
CCOC(=O)N1CCN(C(=O)CSc2nnc(CNC(=O)c3ccccc3F)o2)CC1,-23.7%,3.9%,-13.8%,-28.1%,11.0%
CCCCCCn1c(=O)n2n(c1=O)C[C@]1(OC(=O)NCc3ccco3)CN(S(=O)(=O)c3ccc(C)cc3)C[C@]1(O)C2,25.9µM*,/,?,/,/
Cc1cc(C)n(-c2ccc(C(=O)Nc3ccc(C)c(S(=O)(=O)N4CCOCC4)c3)cc2)n1,16.4µM*,0.0%,?,?,-1.4%

# Assay outcomes: PubChem, National Center for Advancing Translational Sciences (NCATS)
